Assay [1] in a line: qHTS profiling for inhibitors of Plasmodium falciparum proliferation (AID 504749).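 As to activity, negative = inhibition: 0% = DMSO vehicle and full inhibition = artemisinin control.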 As to all read-outs here: nearly all actives have a fitted effect of over 60% in size. The following applies: P. falciparum in erythrocytes, SYBR Green DNA, 72 h; for activity, negative = inhibition: at 28.7 µM (top of the series). An outline of the steps: (§1)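 SYBR Green fluorescence (ex 485 nm, em 535 nm) reports parasite DNA after 72 h compound exposure of infected red cells at 0.3% parasitemia, 2.5% hematocrit; signal normalized to 0.29 uM artemisinin and vehicle wells.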
(In qHTS, concentration-response curves come from the screen itself.)

A further assay has as its system 3D7. The description is as above. The following applies: P. falciparum in erythrocytes, SYBR Green DNA, 72 h; series mostly up to 28.7 µM. Summed up:
as §1

The test system of the next assay is 7G8. The assay is described as above. The note with it: P. falciparum in erythrocytes, SYBR Green DNA, 72 h; series mostly up to 28.7 µM. Summed up:
as §1

The test system of the next assay is AA1029. The description is as above. The following applies: P. falciparum in erythrocytes, SYBR Green DNA, 72 h; series mostly up to 28.7 µM. Summed up:
as §1

The subject of the next assay is AS120. The assay is described as above. The following applies: P. falciparum in erythrocytes, SYBR Green DNA, 72 h; series mostly up to 28.7 µM. Summed up: as §1
The next assay relates to ATS189. Described as above. The note with it: P. falciparum in erythrocytes, SYBR Green DNA, 72 h; series mostly up to 28.7 µM. Summed up:
as §1

A further assay deals with ATS95. The description is as above. The following applies: P. falciparum in erythrocytes, SYBR Green DNA, 72 h; series mostly up to 28.7 µM. Summed up:
as §1

Another assay has as its system C2A. Described as above. The following applies: P. falciparum in erythrocytes, SYBR Green DNA, 72 h; series mostly up to 28.7 µM. An outline of the steps:
as §1

In the next assay the test system is CP185. The description is as above. The following applies: P. falciparum in erythrocytes, SYBR Green DNA, 72 h; series mostly up to 28.7 µM. Summed up: as §1
The next assay deals with CP191. The assay is described as above. The following applies: P. falciparum in erythrocytes, SYBR Green DNA, 72 h; series mostly up to 28.7 µM. An outline of the steps: as §1
Another assay concerns CP194. The description is as above. The note with it: P. falciparum in erythrocytes, SYBR Green DNA, 72 h; series mostly up to 28.7 µM. An outline of the steps: as §1
The test system of the next assay is CP201. Described as above. The note with it: P. falciparum in erythrocytes, SYBR Green DNA, 72 h; series mostly up to 28.7 µM. An outline of the steps:
as §1

The test system of the next assay is CP203. Described as above. The note with it: P. falciparum in erythrocytes, SYBR Green DNA, 72 h; series mostly up to 28.7 µM. An outline of the steps: as §1
For a further assay, the system named is CP211. The description is as above. The following applies: P. falciparum in erythrocytes, SYBR Green DNA, 72 h; series mostly up to 28.7 µM. Summed up: as §1
The test system of the next assay is CP215. The description is as above. The note with it: P. falciparum in erythrocytes, SYBR Green DNA, 72 h; series mostly up to 28.7 µM. An outline of the steps: as §1
Another assay deals with CP217. The assay is described as above. The note with it: P. falciparum in erythrocytes, SYBR Green DNA, 72 h; series mostly up to 28.7 µM. An outline of the steps: as §1
The subject of the next assay is CP237. The description is as above. The following applies: P. falciparum in erythrocytes, SYBR Green DNA, 72 h; series mostly up to 28.7 µM. Summed up:
as §1

For a further assay, the system named is CP192. The description is as above. The following applies: P. falciparum in erythrocytes, SYBR Green DNA, 72 h; series mostly up to 28.7 µM. An outline of the steps: as §1

Structures are written as SMILES. Records with an inconclusive call do not appear. Values without a mark were called inactive. Activity calls are given as the source filed them. Calls follow the shape of the dose curve; as a rule, active = well fitted inhibition curve with a large enough effect; inconclusive = small, poorly fitted or top-dose-only effect; inactive = flat fitted curve, though single readings scatter. Numbered stars: 1 amine (or outer) side, 2 acyl side, 3 side chain; on linkers, the order of the positions; unused ones are H or OH. Bridge positions count the residues as written; N and C are the ends. Square brackets hold non-standard residues; d marks the D form. Peptide text beside a SMILES is read from it. I, II: the chains in the order shown. Actinocin(9to1) = Cc1c2oc3c(C)ccc(C(=O)[*:1])c3nc-2c(C(=O)[*:2])c(N)c1=O; NMeV = CN[C@H](C(=O)O)C(C)C; Sar = CNCC(=O)O
Potency is read from the fitted curve at half-maximal effect.

In the case of `C#C[C@]1(OC(C)=O)CC[C@H]2[C@@H]3CCC4=C[C@@H](OC(C)=O)CC[C@@H]4[C@H]3CC[C@@]21C`, the activity, negative = inhibition was -15% in assay [1] (parasite line A) and -19.2% in assay [1] (parasite line B). For the same molecule, the Potency entry in the assay on 3D7, in the assay with 7G8, with AA1029, with AS120, with ATS189 and in the assay on ATS95 was “inactive” each time. Also, the Potency result with C2A, with CP185, in the assay with CP191, with CP194, in the assay on CP201 and with CP203 was “inactive” throughout. Moreover, the Potency result in the assay with CP211, with CP215, in the assay on CP217 and with CP237 was “inactive” in each case.

For `CCCCCCC[N+](CC)(CC)CCCCc1ccc(Cl)cc1`, the Potency is 1780 nM (active) in assay [1] (parasite line A); 2240 nM (active) in [1] (parasite line B); 1410 nM (active) in the assay on 3D7; 631 nM (active) in the assay with 7G8; 2000 nM (active) with AA1029; 2510 nM (active) with AS120. In addition, the Potency with ATS189 is 2820 nM (active); in the assay with ATS95, 2240 nM (active); with C2A it was 1580 nM (active); in the assay on CP185 it was 2000 nM (active); in the assay on CP191 it was 2000 nM (active); in the assay on CP192, 2030 nM (active). In addition, the Potency with CP194 is 2280 nM (active); in the assay with CP201, 2560 nM (active); in the assay with CP211 it was 1440 nM (active); with CP215 it was 2030 nM (active); with CP217, 2820 nM (active); with CP237 it was 2820 nM (active).

Consider `COc1ccc(CCN2CCC(Nc3nc4ccccc4n3Cc3ccc(F)cc3)CC2)cc1`, for which the Potency in assay [1] (parasite line A) is 1410 nM (active); in assay [1] (parasite line B) it was 2240 nM (active); with 3D7 it was 1780 nM (active); in the assay with 7G8 it was 2240 nM (active); with AA1029, 3550 nM (active); with AS120 it was 3550 nM (active). Further, the Potency with ATS189 was 4470 nM (active); in the assay with ATS95, 3980 nM (active); in the assay on C2A it was 2510 nM (active); with CP185 it was 3550 nM (active); in the assay with CP191, 2240 nM (active); in the assay on CP192, 12000 nM (active). The Potency in the assay with CP194 was 9530 nM (active); in the assay with CP201, 7570 nM (active); in the assay on CP211, 15100 nM (active); in the assay with CP217, 3550 nM (active); in the assay with CP237, 2240 nM (active).

Regarding `Cc1c2oc3c(C)ccc(C(=O)N[C@@H]4C(=O)N[C@H](C(C)C)C(=O)N5CCC[C@H]5C(=O)N(C)CC(=O)N(C)[C@@H](C(C)C)C(=O)O[C@@H]4C)c3nc-2c(C(=O)N[C@@H]2C(=O)N[C@H](C(C)C)C(=O)N3CCC[C@H]3C(=O)N(C)CC(=O)N(C)[C@@H](C(C)C)C(=O)O[C@@H]2C)c(N)c1=O` (I: T[dV]P[Sar][NMeV] / II: T[dV]P[Sar][NMeV]; ester I:1-I:C, II:1-II:C; linker I:N-II:N via Actinocin(9to1)), the Potency in [1] (parasite line A) is 3.5 nM (active); in [1] (parasite line B), 6.3 nM (active); in the assay on 3D7, 5.6 nM (active); in the assay on 7G8 it was 1.3 nM (active); with AA1029 it was 4.5 nM (active); in the assay with AS120, 4.5 nM (active). Besides, the Potency in the assay with ATS189 is 3.2 nM (active); with ATS95, 4 nM (active); in the assay on C2A it was 5.6 nM (active); in the assay with CP185, 4.5 nM (active); with CP191, 4.5 nM (active); in the assay on CP192, 6 nM (active). For the same molecule, the Potency was 5.4 nM (active) in the assay on CP194; 7.6 nM (active) in the assay on CP201; 6 nM (active) in the assay with CP211; 5.4 nM (active) in the assay with CP215; 7.1 nM (active) in the assay on CP217; 0.0708 nM (active) with CP237.

In the case of `Cc1cc(N)c2cc(NC(=O)Nc3ccc4nc(C)cc(N)c4c3)ccc2n1`, the Potency in [1] (parasite line A) was 8910 nM (active); in [1] (parasite line B) it was 11200 nM (active); in the assay on 3D7 it was 7080 nM (active); with 7G8, 2240 nM (active); in the assay on AA1029 it was 14100 nM (active); in the assay with AS120, 12600 nM (active). Also, the Potency with ATS189 was 5620 nM (active); with ATS95, 11200 nM (active); with C2A, 10000 nM (active); with CP185, 11200 nM (active); in the assay with CP191, 631 nM (active); in the assay on CP192 it was 3790 nM (active). The Potency was 3790 nM (active) in the assay on CP211, 8910 nM (active) in the assay with CP217 and 5010 nM (active) with CP237.

As for `CCCCCCCCCCCCCCCC[N+](C)(C)CC`, the Potency in assay [1] (parasite line A) is 3980 nM (active); in assay [1] (parasite line B) it was 5010 nM (active); in the assay on 3D7, 3550 nM (active); in the assay with 7G8, 3550 nM (active); in the assay with AA1029, 4470 nM (active); in the assay on AS120, 5010 nM (active). Besides, the Potency was 10000 nM (active) with ATS189; 6310 nM (active) in the assay on ATS95; 3550 nM (active) in the assay on C2A; 3980 nM (active) in the assay with CP185; 3980 nM (active) in the assay with CP191; 4780 nM (active) with CP192. Also, the Potency in the assay with CP194 is 6010 nM (active); with CP201, 6750 nM (active); with CP211, 4780 nM (active); in the assay on CP215, 9530 nM (active); in the assay on CP217, 5620 nM (active); in the assay with CP237, 4470 nM (active).

Source of the values: PubChem BioAssay (NCATS).
